The panel holds about 83,000 compounds, 20% with a hit somewhere; the sample as a whole holds those more often.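 Method: cells in 96-well plates; compound added at one concentration; 48 h incubation; percent growth measured; values under 10 scored active.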 The source made the active and inactive calls.
Legend:
Experiment in all cases: NCI-60 one-dose screen, 48 h (100 = growth as untreated, 0 = no growth, -100 = all killed)
Conditions in all cases: 10 µM unless noted
DU-145 prostate = test system: DU-145 prostate
K-562 leukemia = test system: K-562 leukemia
MALME-3M melanoma = test system: MALME-3M melanoma
MDA-MB-231 breast = test system: MDA-MB-231 breast
RXF 393 renal = test system: RXF 393 renal
SF-268 CNS = test system: SF-268 CNS
SF-295 CNS = test system: SF-295 CNS
SF-539 CNS = test system: SF-539 CNS
UACC-257 melanoma = test system: UACC-257 melanoma
M14 melanoma = test system: M14 melanoma

Measured: growth

N#Cc1cc(-c2ccc3ncnc(N4CCc5cc(F)c(Cl)cc54)c3c2)cnc1N
active: DU-145 prostate 8.95%
inactive: K-562 leukemia 37.8% | MALME-3M melanoma 50.6% | MDA-MB-231 breast 28.7% | RXF 393 renal 17.9% | SF-268 CNS 46.5% | SF-295 CNS 40.1% | SF-539 CNS 35.6% | UACC-257 melanoma 90.2% | M14 melanoma 36.8%

O=C(c1ccc(O)cc1)C1[C@H](c2ccc(Cl)cc2)[C@@H](c2ccccc2)NC12C(=O)Nc1ccccc12 (stereo not given in full)
inactive: DU-145 prostate 20.5% | SF-268 CNS 22.4% | UACC-257 melanoma 77.7%
active: K-562 leukemia -8.58% | MALME-3M melanoma -40.2% | MDA-MB-231 breast -80.2% | RXF 393 renal -74% | SF-295 CNS -48.6% | SF-539 CNS -50.6% | M14 melanoma -27%

NS(=O)(=O)c1cccc(Nc2nc(SCC(=O)c3ccc(F)cc3)nc3ccccc23)c1
active: DU-145 prostate 9.74% | K-562 leukemia 8.34% | MDA-MB-231 breast 7.12% | SF-268 CNS 8.21% | SF-295 CNS -5.65% | SF-539 CNS 8.17%
inactive: MALME-3M melanoma 10.6% | RXF 393 renal 38.9% | UACC-257 melanoma 14.4% | M14 melanoma 23.3%

CC1CCc2c(sc3nc(SCC(=O)c4cccc([N+](=O)[O-])c4)n(-c4ccccc4)c(=O)c23)C1 (stereo not given)
inactive: DU-145 prostate 63.1% | K-562 leukemia 57.1% | MALME-3M melanoma 111% | MDA-MB-231 breast 10.1% | RXF 393 renal 99.9% | SF-268 CNS 73.2% | SF-295 CNS 74.2% | UACC-257 melanoma 97.8% | M14 melanoma 80.6%
active: SF-539 CNS -10.9%

Cc1cc(C2(c3cc(C)c(OCC(O)CNc4c(C)n(C)n(-c5ccccc5)c4=O)cc3C(C)C)OC(=O)c3ccccc32)c(C(C)C)cc1OCC(O)CNc1c(C)n(C)n(-c2ccccc2)c1=O (stereo not given)
inactive: DU-145 prostate 50.7% | MALME-3M melanoma 26.3% | SF-268 CNS 32.6% | SF-295 CNS 24% | SF-539 CNS 38.9% | UACC-257 melanoma 27.5% | M14 melanoma 29.2%
active: K-562 leukemia 4.53% | MDA-MB-231 breast -36.5% | RXF 393 renal 1.98%

O=C(NN1C(=O)/C(=C/C=C/c2ccc([N+](=O)[O-])o2)SC1=S)c1ccc([N+](=O)[O-])cc1
active: DU-145 prostate -100% | K-562 leukemia 4.2% | MALME-3M melanoma -91.3% | MDA-MB-231 breast -99.7% | RXF 393 renal -88.6% | SF-268 CNS -82.3% | SF-295 CNS -97.5% | SF-539 CNS -100% | UACC-257 melanoma -82.2% | M14 melanoma -82.5%

COc1ccc2[nH]c(=O)c(CSc3ccccc3Nc3nccc(-c4ccc(C(F)(F)F)cc4)n3)cc2c1
inactive: DU-145 prostate 27.3% | K-562 leukemia 19.5% | MALME-3M melanoma 47.4% | MDA-MB-231 breast 31.6% | SF-268 CNS 19.5% | UACC-257 melanoma 50.3% | M14 melanoma 52.3%
active: RXF 393 renal -41.2% | SF-295 CNS 5.31% | SF-539 CNS 0.901%

Cc1cccc(NCC(=O)N2CCN(c3ncnc4c3cnn4-c3ccccc3)CC2)c1
inactive: DU-145 prostate 75.4% | K-562 leukemia 43.8% | MALME-3M melanoma 72.8% | MDA-MB-231 breast 65% | RXF 393 renal 76.3% | SF-268 CNS 73.3% | SF-295 CNS 46.6% | SF-539 CNS 59.9% | UACC-257 melanoma 66.9% | M14 melanoma 62.2%

COc1cc(/C=C/C(=O)c2cnn(-c3cc(=O)[nH]c4ccccc34)c2C)cc(OC)c1OC
inactive: DU-145 prostate 24.9% | MALME-3M melanoma 38.2% | SF-268 CNS 32.2% | SF-295 CNS 14.5% | UACC-257 melanoma 43.3% | M14 melanoma 19.5%
active: K-562 leukemia 3.19% | MDA-MB-231 breast 5.84% | RXF 393 renal -6.88% | SF-539 CNS -48%

COc1ccccc1Nc1nnc(-c2c[nH]c3ccccc23)o1
inactive: DU-145 prostate 12.6% | MALME-3M melanoma 44.1% | SF-268 CNS 47.7% | UACC-257 melanoma 44.7% | M14 melanoma 20.5%
active: K-562 leukemia 7.09% | MDA-MB-231 breast 3.73% | RXF 393 renal -48.2% | SF-295 CNS -28.8% | SF-539 CNS -40.3%

O=C(NNC(=S)NCCc1ccccc1)c1ccc(OCc2nc3ccc(Cl)cc3[nH]2)cc1
inactive: DU-145 prostate 79.4% | K-562 leukemia 29.6% | MALME-3M melanoma 65.5% | MDA-MB-231 breast 95.5% | RXF 393 renal 93% | SF-268 CNS 70.4% | SF-295 CNS 61.4% | SF-539 CNS 84.3% | UACC-257 melanoma 79.9% | M14 melanoma 93.9%

CN(C)c1nc(NCCNS(=O)(=O)c2ccc(C(=O)/C=C/c3ccccc3)cc2)nc(N2CCOCC2)n1
inactive: DU-145 prostate 89.6% | MALME-3M melanoma 99.2% | RXF 393 renal 79% | SF-268 CNS 74.6% | SF-295 CNS 75.6% | SF-539 CNS 77.1% | UACC-257 melanoma 78.8% | M14 melanoma 84.4%
active: K-562 leukemia -15.4% | MDA-MB-231 breast 7.26%

CC1=C(C)C(=O)C(NCCN2CCOCC2)=C(Br)C1=O
inactive: RXF 393 renal 122% | SF-268 CNS 63.7% | SF-295 CNS 103% | SF-539 CNS 32.1% | M14 melanoma 37.3%
active: DU-145 prostate -76.9% | K-562 leukemia 0.994% | MALME-3M melanoma -69% | MDA-MB-231 breast -6.27% | UACC-257 melanoma -13.3%

From PubChem BioAssay (NCI)
